Here are results for 16 compounds from PubChem BioAssay (EPA / NIEHS).

Inconclusive results are not listed. Activity calls are given as the source filed them. Rule for the calls, unless noted: active = hit-call score of the fitted dose curve at least 0.9, where 1 is the maximum; inactive = score below 0.9.

A short description of assay [1]: CCTE_Shafer_MEA_dev_per_burst_interspike_interval: CCTE's Neural Network Formation Assay for Burst Interspike Interval, Shafer Lab (AID 2284044).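 For AC50: potency for a decrease of within-burst interspike interval below DMSO level.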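 Note: mean spike spacing inside bursts as AUC over recordings on days 5 7 9 12.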 An outline of the steps:
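Mean interspike interval within single-electrode bursts, averaged over bursting electrodes, from rat cortical cultures on MEA plates recorded on days 5, 7, 9 and 12. Continuous compound exposure from plating; trapezoidal AUC fitted downward relative to DMSO.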

A short description of assay [2]: CCTE_Shafer_MEA_dev_burst_duration_mean: CCTE's Neural Network Formation Assay for Mean Burst Duration, Shafer Lab (AID 2284045).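 For AC50: curve fitted for loss meaning shorter burst duration than DMSO.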 Summed up:
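Primary rat cortical neurons on 48-well 16-electrode MEA plates, exposed from day 0 with renewal at DIV 5 and 9; spontaneous activity recorded on days 5, 7, 9, 12. Well-mean burst duration across bursting electrodes, collapsed as trapezoidal AUC; DMSO baseline.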

Assay [3] is described as follows: CCTE_Shafer_MEA_dev_interburst_interval_mean: CCTE's Neural Network Formation Assay for Mean Interburst Interval, Shafer Lab (AID 2284046).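 Note: curve fitted for decrease in interburst interval relative to DMSO.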 An outline of the steps: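 Primary rat cortical neurons on PEI-coated 48-well MEA plates (laminin added with cells at plating) (16 electrodes/well), exposed from plating day 0 with renewal at DIV 5 and 9. Mean inter-burst interval averaged over bursting electrodes, AUC across days 5, 7, 9, 12; DMSO baseline.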

The nature of assay [4]: CCTE_Shafer_MEA_dev_inter_network_spike_interval_mean: CCTE's Neural Network Formation Assay for Mean Inter-network Spike Interval, Shafer Lab (AID 2284047). Summed up: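 Mean time between consecutive network-spike peaks, recorded extracellularly (adaptive spike detection) on DIV 5, 7, 9 and 12, summarized as trapezoidal AUC. Rat cortical cultures on MEAs dosed continuously days 0–12, re-dosed at feeds; loss-of-signal fit relative to DMSO.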

The nature of assay [5]: CCTE_Shafer_MEA_dev_network_spike_number: CCTE's Neural Network Formation Assay for Number of Network Spikes, Shafer Lab (AID 2284048).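 For AC50: fit as a loss of signal meaning fewer network spikes than DMSO.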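 Note: synchronized bursts across electrodes counted on days 5 7 9 12 and integrated as AUC.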 An outline of the steps:
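Primary rat cortical neurons on PEI/laminin 48-well MEA plates, dosed from plating day 0 for 12 days, renewed at DIV 5 and 9. Network spike counts recorded DIV 5, 7, 9, 12, collapsed as trapezoidal AUC; DMSO baseline.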

Assay [6] in a line: CCTE_Shafer_MEA_dev_network_spike_peak: CCTE's Neural Network Formation Assay for Mean Number of Electrodes in Network Spike, Shafer Lab (AID 2284049).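 For AC50: fitted for loss of signal meaning fewer electrodes in network spikes than DMSO.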 Summed up:
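Network-spike peak electrode count from recordings on days 5, 7, 9 and 12 was combined as trapezoidal area under the curve. Rat cortical cultures were treated continuously from plating, with compound renewed at each feed (DIV 5, 9); fits versus DMSO.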

Assay [7] in a line: CCTE_Shafer_MEA_dev_spike_duration_mean: CCTE's Neural Network Formation Assay for Mean Spike Duration, Shafer Lab (AID 2284051).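 For AC50: potency for a decrease in mean network spike duration versus DMSO.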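 Note: mean network spike duration pooled as area under curve over DIV 5 to 12 recordings.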 An outline of the steps:
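Spontaneous activity was recorded on days 5, 7, 9 and 12 from rat cortical cultures grown on microelectrode arrays and dosed continuously from day 0, with media and compound renewed after the DIV 5 and 9 recordings. Network-spike duration was collapsed by area under the curve.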

A short description of assay [8]: CCTE_Shafer_MEA_dev_network_spike_duration_std: CCTE's Neural Network Formation Assay for Standard Deviation of Network Spike Duration, Shafer Lab (AID 2284052).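 Note: hits are decreases in network spike duration SD versus DMSO vehicle.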 Summed up: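 Network spike duration variability was collapsed across recordings on days 5, 7, 9 and 12 by trapezoidal area-under-curve and fitted downward against DMSO. Cultures were rat cortical neurons on PEI-coated MEA plates, dosed continuously from plating, refed with compound DIV 5/9.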

Assay [9] can be described thus: CCTE_Shafer_MEA_dev_per_network_spike_spike_number_mean: CCTE's Neural Network Formation Assay for Mean Number of Spikes in a Network Spike, Shafer Lab (AID 2284053).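 For AC50: fitted as decrease in spikes per network spike relative to DMSO.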 An outline of the steps:
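Mean spike count within each network spike, taken in a 0.05 s window at its peak, was recorded on days 5, 7, 9 and 12 and integrated as trapezoidal area under the curve. Rat cortical cultures on MEA plates received continuous compound from day 0, refreshed at medium changes on DIV 5 and 9.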

Assay [10] is described as follows: CCTE_Shafer_MEA_dev_per_network_spike_spike_percent: CCTE's Neural Network Formation Assay for Percent of Spikes in a Network Spike, Shafer Lab (AID 2284054). Summed up:
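Rat primary cortical neurons were grown on 48-well MEA plates (16 electrodes/well), exposed from plating day 0 through day 12, with treatment renewed on DIV 5 and 9. Percent of spikes within 0.05 s network-spike peaks was measured, summarised as AUC across days 5, 7, 9, 12.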

Assay [11] can be described thus: CCTE_Shafer_MEA_dev_LDH: CCTE's Lactate Dehydrogenase Assay for Cytotoxicity in the Neural Network Formation Assay, Shafer Lab (AID 2284068; active = hit-call score of the fitted dose curve at least 0.9, where 1 is the maximum;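 note: exposure for twelve days from plating with re-dosing on DIV 5 and 9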). Summed up:
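Primary rat cortical neurons were cultured on PEI-coated MEA plates and exposed from plating through day 12, with compound renewed at medium changes on DIV 5 and 9. LDH activity was read spectrophotometrically; loss of signal versus DMSO indicates reduced viability.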

Assay [12] can be described thus: CCTE_Shafer_MEA_dev_AB: CCTE's Alamar Blue Assay for Cytotoxicity in the Neural Network Formation Assay, Shafer Lab (AID 2284083; active = hit-call score of the fitted dose curve at least 0.9, where 1 is the maximum;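 note: resazurin reduction fluorescence as viability of cultured neurons; twelve days of exposure from plating with re-dosing on DIV 5 and 9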). Summed up: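 Resazurin fluorescence, relative to DMSO, gauges viability after twelve days of exposure that began at plating of rat cortical neurons (1.5 x 10^5 cells/well, 48-well MEA); treatment renewed with full medium exchange on DIV 5 and 9.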

The nature of assay [13]: CCTE_Shafer_MEA_acute_LDH: CCTE's Lactate Dehydrogenase Assay for Cytotoxicity in the Neural Acute Assay, Shafer Lab (AID 2284086; active = hit-call score of the fitted dose curve at least 0.9, where 1 is the maximum;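 note: active means LDH release rises above DMSO vehicle level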). An outline of the steps: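 Released lactate dehydrogenase, read at 490 nm, indicated cytotoxicity after acute 40-min compound treatment of rat cortical neuron networks grown on 48-well MEA plates.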
Assay [14] is described as follows: CCTE_Shafer_MEA_dev_mutual_information_norm: CCTE's Neural Network Formation Assay for Mutual Information Normalization, Shafer Lab (AID 2284091).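 For AC50: mutual information between electrodes summarised as area under curve across four recording days; potency is for a decrease in mutual information relative to DMSO.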 An outline of the steps: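 Primary rat cortical neurons on PEI-coated 48-well MEA plates, 1.5 x 10^5 cells/well, exposed from day 0 through day 12 with re-dosing at DIV 5 and 9. Mutual information between electrodes recorded days 5, 7, 9, 12; trapezoidal AUC, loss-of-signal fit versus DMSO.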

The nature of assay [15]: CCTE_Shafer_MEA_dev_correlation_coefficient_mean: CCTE's Neural Network Formation Assay for Mean Correlation Coefficient, Shafer Lab (AID 2284093).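 For AC50: well mean pairwise spike train correlation integrated as AUC over recording days 5 to 12; potency fitted for loss of correlation relative to DMSO vehicle wells.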 An outline of the steps: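 Primary rat cortical neurons on PEI-coated 48-well MEA plates (16 electrodes/well) were exposed from plating day 0 through DIV12, with compound renewed at DIV5 and 9. Pairwise spike correlations were averaged per well; trapezoidal AUC across DIV5, 7, 9, 12.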

Assay [16] in a line: CCTE_Shafer_MEA_acute_AB: CCTE's Alamar Blue Assay for Cytotoxicity in the Neural Acute Assay, Shafer Lab (AID 2284069; active = hit-call score of the fitted dose curve at least 0.9, where 1 is the maximum;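 note: active compounds lower the viability signal compared with DMSO wells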). An outline of the steps: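 Resazurin reduction (CellTiter Blue, 1:6 in fresh medium) read at ex 544/em 590 nm marks viability loss relative to DMSO. Cells: primary rat cortical neuron networks on microelectrode arrays, treated after baseline recording at 13 or 15 days in vitro.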

In the next assay the test system is DIO2 (gene 1734). Nature of the assay: CCTE_GLTED_hDIO2: CCTE's human Deiodinase 2 (DIO2) Inhibition Assay, Great Lakes Toxicology and Ecology Division (GLTED) Lab (AID 2284050; active = hit-call score of the fitted dose curve at least 0.9, where 1 is the maximum). Summed up:
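In this cell-free test, chemicals are exposed to human deiodinase type 2 for 3 hours. Released iodide is determined spectrophotometrically via the Sandell-Kolthoff method, and signal loss relative to DMSO is fitted.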

For the next assay, the system named is DIO3 (gene 1735). The experiment in a line: CCTE_GLTED_hDIO3: CCTE's human Deiodinase 3 (DIO3) Inhibition Assay, Great Lakes Toxicology and Ecology Division (GLTED) Lab (AID 2284055; active = hit-call score of the fitted dose curve at least 0.9, where 1 is the maximum;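 for AC50: potency is for inhibition seen as loss of released iodide signal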). An outline of the steps: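 Enzyme activity is tracked as iodide release from substrate by recombinant human DIO3 over 3 h with chemical present. A second Sandell-Kolthoff step converts iodide to an absorbance signal, fitted relative to DMSO.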

A word on the AC50: it is the midpoint of the concentration-response curve, whichever way the signal moves. As for `ClC1=C(Cl)[C@]2(Cl)[C@H]3[C@H]([C@@H]4C=C[C@H]3C4)[C@@]1(Cl)C2(Cl)Cl`, the half-maximal activity concentration (AC50) in [1] is 6.26 µM (active); in assay [2], 3.95 µM (active); in assay [3], 7.62 µM (active); in [5] it was 7.56 µM (active); in assay [6], 5.55 µM (active); in assay [7], 5.79 µM (active). The AC50 was 1.98 µM (active) in [9]; 7.67 µM (active) in assay [10]; 6.69 µM (active) in assay [11]; 7.93 µM (active) in assay [12]; 0.909 µM (active) in [14]; 1.99 µM (active) in [15]. Moreover, the compound was classed as inactive in assay [4], in assay [8] and in assay [13].

Regarding `CC(C)(OOC(C)(C)c1ccccc1)c1ccccc1`, the compound was classed as inactive in assay [16] and in assay [13].

On to `CCC(C)c1ccc(O)cc1` (configuration not stated), for which the compound was called inactive in assay [16] and in assay [13].

Turning to `CCN(CC)CCO`, the call in [16] and in [13] was inactive.

As for `O=C(N[C@H](c1ccccc1)[C@@H]1CN2CCC1CC2)c1c(Cl)ccc(C(F)(F)F)c1Cl`, the call in assay [16] and in assay [13] was inactive.

Regarding `c1ccc(N=Nc2ccccc2)cc1`, the result in assay [16] and in assay [13] was inactive.

Regarding `CC(C)COC(=O)c1ccccc1C(=O)OCC(C)C`, the AC50 is 23.2 µM (active) in [1]; 12.8 µM (active) in assay [3]; 15.9 µM (active) in assay [6]; 13.7 µM (active) in assay [7]; 13.6 µM (active) in assay [9]; 23.1 µM (active) in assay [10]. The concentration at half-maximal activity (AC50) in assay [11] is 23.6 µM (active); in assay [12] it was 24.8 µM (active); in assay [14], 22.2 µM (active); in [15], 13.9 µM (active). Also, the compound was classed as inactive in [2], in assay [4], in assay [5], in assay [8], in assay [16] and in assay [13].

On to `Cc1cc(N=Nc2ccccc2C)ccc1N`, for which the compound was called inactive in [16] and in assay [13].

Consider `Nc1cc(Cl)cc(C(=O)O)c1Cl`, for which the result in [1], in assay [2], in assay [3], in [4], in [5] and in assay [6] was inactive. The call in [7], in assay [8], in assay [9], in [10], in assay [11] and in assay [14] was inactive. The compound was called inactive in assay [15].

Regarding `C[C@]12C=CC3=C4CCC(=O)C=C4CC[C@H]3[C@@H]1CC[C@@H]2O`, the figures for the AC50 with DIO2 (gene 1734) and in the assay with DIO3 (gene 1735) were 100 µM (active) and 23.5 µM (active), respectively.

`O=Cc1ccco1`: the compound was classed as inactive in [16] and in assay [13].

Regarding `ClCCOCCCl`, the call (with DIO2 (gene 1734); in the assay on DIO3 (gene 1735); in [16]; in [13]) was inactive.

Regarding `c1ccc(NNc2ccccc2)cc1`, in assay [16], the call was inactive.

With `C[N+](C)(C)CC1CO1` (configuration not stated), the call in [16] and in assay [13] was inactive.

Consider `O=C(Oc1ccc(Br)cc1)N1CCN2CCC1CC2`, for which, in [13], the call was inactive.

Consider `[O-][Cl+]O`, for which the compound was called inactive in [1], in assay [3], in [4], in [5], in assay [6] and in [7]. The outcome in assay [8], in assay [9], in assay [10], in assay [11], in assay [12] and in [14] was inactive. Also, the compound was called inactive in assay [15]. Further, the AC50 in [2] was 15 µM (active).
